SMILES strings stand for the structures. Inconclusive results are not listed. Activity calls are given as the source filed them. The call rests on the fitted dose curve; in most records, active means well fitted curve in the direction sought with a large enough effect; inconclusive means small, poorly fitted or top-dose-only effect, or another doubt; inactive means no such curve, though single readings can be large; an effect the other way counts as inactive or inconclusive.

Test [1] in a line: qHTS of pediatric cancer cell lines to identify multiple opportunities for drug repurposing: Primary screen for A673 cells (AID 1347092). Further: nearly all actives have a fitted effect of over 45% in size. In outline:
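Cell viability of A673 measured by CellTiter-Glo ATP luminescence after 48 hours compound exposure. Dilution series spanned 0.78 nM to 46 µM (MIPE, 11-point) or 0.59 nM to 46 µM (NPC, 8-point); bortezomib 2.3 uM positive control.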

Test [2] in a line: qHTS of pediatric cancer cell lines to identify multiple opportunities for drug repurposing: Primary screen for SK-N-MC cells (AID 1347093). In outline:
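Metabolically active cells were quantified by ATP-dependent luminescence (CellTiter-Glo, 15 min at room temperature) following 48 h treatment. Cells had been plated at 500-1,000 per well and settled for 5 h beforehand.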
A general note: Quantitative high-throughput screening tests each substance at several concentrations.

Test [3] is described as follows: qHTS of pediatric cancer cell lines to identify multiple opportunities for drug repurposing: Primary screen for BT-37 cells (AID 1347094). In outline:
(§1)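 Readout: CellTiter-Glo luminescence, 48 h treatment. Controls DMSO (neutral) and bortezomib 2.3 µM final (positive). Potency and efficacy taken from primary-screen concentration-response curves.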

Test [4] is described as follows: qHTS of pediatric cancer cell lines to identify multiple opportunities for drug repurposing: Primary screen for NB-EBc1 cells (AID 1347095). The procedure, abridged:
as §1

The nature of test [5]: qHTS of pediatric cancer cell lines to identify multiple opportunities for drug repurposing: Primary screen for U-2 OS cells (AID 1347096). Further: nearly all actives have a fitted effect of over 50% in size. In outline: (§2)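 Cells (500-1,000/well) rested 5 h, then received compounds for 48 h; metabolically active cells were measured by CellTiter-Glo luminescence. Final concentrations spanned up to 46 µM (MIPE, 11-point) or 0.59 nM-46 µM (NPC, 8-point) in primary screens, 11-point in follow-ups.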

A short description of test [6]: qHTS of pediatric cancer cell lines to identify multiple opportunities for drug repurposing: Primary screen for Saos-2 cells (AID 1347097). Further: nearly all actives have a fitted effect of over 40% in size. In outline:
as §1

Test [7] in a line: qHTS of pediatric cancer cell lines to identify multiple opportunities for drug repurposing: Primary screen for SK-N-SH cells (AID 1347098). Further: nearly all actives have a fitted effect of over 65% in size. The procedure, abridged:
as §2

A short description of test [8]: qHTS of pediatric cancer cell lines to identify multiple opportunities for drug repurposing: Primary screen for NB1643 cells (AID 1347099). Further: nearly all actives have a fitted effect of over 50% in size. The procedure, abridged:
as §1

Test [9] in a line: qHTS of pediatric cancer cell lines to identify multiple opportunities for drug repurposing: Primary screen for LAN-5 cells (AID 1347100). The procedure, abridged:
as §2

Test [10] is described as follows: qHTS of pediatric cancer cell lines to identify multiple opportunities for drug repurposing: Primary screen for BT-12 cells (AID 1347101). Further: nearly all actives have a fitted effect of over 25% in size. The procedure, abridged: as §2
A short description of test [11]: qHTS of pediatric cancer cell lines to identify multiple opportunities for drug repurposing: Primary screen for OHS-50 cells (AID 1347103). Further: nearly all actives have a fitted effect of over 40% in size. The procedure, abridged:
as §2

Test [12] can be described thus: qHTS of pediatric cancer cell lines to identify multiple opportunities for drug repurposing: Primary screen for RD cells (AID 1347104). Further: nearly all actives have a fitted effect of over 55% in size. In outline: as §1
Test [13] is described as follows: qHTS of pediatric cancer cell lines to identify multiple opportunities for drug repurposing: Primary screen for MG 63 (6-TG R) cells (AID 1347105). Further: nearly all actives have a fitted effect of over 50% in size. The procedure, abridged: as §1
A short description of test [14]: qHTS of pediatric cancer cell lines to identify multiple opportunities for drug repurposing: Confirmatory screen for NB1643 cells (AID 1347109). Further: nearly all actives have a fitted effect of over 45% in size. The procedure, abridged: as §2
Test [15] is described as follows: qHTS of pediatric cancer cell lines to identify multiple opportunities for drug repurposing: Confirmatory screen for A673 cells (AID 1347110).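 Further: cells exposed to compound for 48 h before the viability read; nearly all actives have a fitted effect of over 65% in size.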 The procedure, abridged:
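Viability was read as ATP luminescence (CellTiter-Glo) after 48 h of compound exposure at 37 C in A673 cells seeded at 500-1,000/well. Titrations reached 46 uM final, with 11 points in the confirmatory screen. Concentration-response curves were fitted directly.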

Test [16] is described as follows: qHTS of pediatric cancer cell lines to identify multiple opportunities for drug repurposing: Confirmatory screen for SK-N-MC cells (AID 1347111).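 Further: cells exposed to compound for 48 h before the readout; nearly all actives have a fitted effect of over 70% in size.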 The procedure, abridged: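 Seed 500-1,000 cells/well; rest 5 h at 37 degrees C. Pin-transfer compounds, 11-point titration. Incubate 48 h. Add CellTiter-Glo, 15 min RT, read luminescence.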
Test [17] is described as follows: qHTS of pediatric cancer cell lines to identify multiple opportunities for drug repurposing: Primary screen for control Hh wild type fibroblast cells (AID 1347106). Further: nearly all actives have a fitted effect of over 55% in size. In outline: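 Viability after 48 h compound treatment at 37C, 500-1,000 cells/well, read as ATP luminescence with CellTiter-Glo. Primary screens used 11-point (MIPE, 0.78 nM-46 µM) or 8-point (NPC, 0.59 nM-46 µM) final concentrations; follow-up screens used 11-point dilutions.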

A short description of test [18]: qHTS of pediatric cancer cell lines to identify multiple opportunities for drug repurposing: Primary screen for Rh30 cells (AID 1347107). Further: nearly all actives have a fitted effect of over 75% in size. The procedure, abridged:
as §2

The nature of test [19]: qHTS of pediatric cancer cell lines to identify multiple opportunities for drug repurposing: Primary screen for Rh18 cells (AID 1347102). Further: nearly all actives have a fitted effect of over 65% in size. The procedure, abridged:
as §2

A short description of test [20]: qHTS of pediatric cancer cell lines to identify multiple opportunities for drug repurposing: Primary screen for Rh41 cells (AID 1347108). Further: nearly all actives have a fitted effect of over 70% in size. In outline: as §1
Potency means the concentration at half of the fitted maximal effect.

On to `COC1=C2C[C@@H](C)C[C@H](OC)[C@@H](O)[C@@H](C)C=C(C)[C@H](OC(N)=O)[C@@H](OC)C=CC=C(C)C(=O)NC(=CC1=O)C2=O`, for which the Potency is 4.69 µM (active) in test [1]; 1.05 µM (active) in test [2]; 4.32 µM (active) in test [3]; 0.743 µM (active) in test [4]; 2.41 µM (active) in [7]; 4.18 µM (active) in [8]. In addition, the Potency was 8.33 µM (active) in test [9]; 6.11 µM (active) in [10]; 6.85 µM (active) in test [11]; 5.26 µM (active) in test [12]; 14.8 µM (active) in [13]; 1.31 µM (active) in test [14]. Also, the Potency in [15] is 2.61 µM (active); in test [16] it was 1.04 µM (active). Besides, the Potency entry in [5] and in [6] was “inactive” throughout.
As for `C=CC[C@@H]1C=C(C)C[C@H](C)C[C@H](OC)[C@H]2O[C@@](O)(C(=O)C(=O)N3CCCC[C@H]3C(=O)O[C@H](C(C)=C[C@@H]3CC[C@H](O)[C@H](OC)C3)[C@@H](C)[C@@H](O)CC1=O)[C@@H](C)C[C@@H]2OC`, the Potency result in test [1], in test [4], in [5], in test [17] and in test [18] was “inactive” each time. Besides, the Potency was 8.33 µM (active) in test [2]; 1.72 µM (active) in [3]; 1.87 µM (active) in test [6]; 6.07 µM (active) in test [7]; 6.11 µM (active) in [11].
Take `N#Cc1cc(NC(=O)Nc2nnc(-c3ccncc3)s2)ccc1-c1cn[nH]c1`: the Potency result in [1], in test [2], in test [3], in test [4], in [5] and in test [6] was “inactive” each time. Besides, the Potency result in [9], in test [10], in test [19], in test [11], in test [12] and in test [13] was “inactive” in each case. Also, the Potency result in test [17] and in test [18] was “inactive” each time.
Consider `C[C@@H](Oc1ccc2[nH]nc(C=Cc3cnn(CCO)c3)c2c1)c1c(Cl)cncc1Cl`, for which the Potency in test [1] is 18.7 µM (active); in test [2], 7.43 µM (active); in test [3], 24.3 µM (active); in test [4], 0.0935 µM (active); in test [7], 0.681 µM (active); in [9], 4.18 µM (active). Further, the Potency in test [10] was 17.2 µM (active); in [19], 5.9 µM (active); in [11], 7.69 µM (active); in [12], 18.7 µM (active); in [13], 18.7 µM (active); in test [20], 14.8 µM (active). The Potency in test [14] was 0.657 µM (active); in test [15] it was 1.31 µM (active); in [16] it was 2.61 µM (active). In addition, the Potency entry in test [5] was “inactive”.
As to `OCC(O)C(O)C(O)CO` (configuration not stated), the Potency entry in [1], in [2], in test [3], in test [4], in [5] and in [6] was “inactive” each time. The Potency result in test [8], in test [9], in test [10], in test [19], in [11] and in [12] was “inactive” each time. The Potency result in test [13], in test [17], in test [18] and in test [20] was “inactive” each time.
With `COc1cc(N2CCC(C(N)=O)CC2)ccc1Nc1nc(N)c(Cl)c(Nc2ccccc2S(=O)(=O)C(C)C)n1`, the Potency in [1] is 1.18 µM (active); in test [2], 0.132 µM (active); in test [4] it was 0.743 µM (active); in [8], 0.526 µM (active); in test [9] it was 0.235 µM (active); in test [11] it was 0.0611 µM (active). Besides, in test [20], the Potency was 0.59 µM (active). Moreover, the Potency result in [3], in test [5], in [10] and in test [18] was “inactive” throughout.
Take `Cc1cnc(Nc2ccc(N3CCN(C)CC3)cc2)nc1Nc1cccc(S(=O)(=O)NC(C)(C)C)c1`: the Potency in test [1] is 1.18 µM (active); in test [2] it was 1.05 µM (active); in [3] it was 21.7 µM (active); in [4], 1.87 µM (active); in test [6], 4.69 µM (active); in test [7], 3.04 µM (active). For the same compound, the Potency in test [8] is 3.72 µM (active); in test [9], 0.743 µM (active); in test [19], 3.32 µM (active); in test [11] it was 1.09 µM (active); in test [12] it was 5.26 µM (active); in test [13] it was 7.43 µM (active). Besides, the Potency in test [17] is 16.6 µM (active); in [18], 5.9 µM (active); in [14] it was 4.65 µM (active); in test [15] it was 4.65 µM (active); in test [16], 3.29 µM (active). In [5], the Potency entry is “inactive”.
For `CN[C@H]1[C@@H](O)[C@@H]2O[C@@H]3O[C@H](C)CC(=O)[C@]3(O)O[C@@H]2[C@@H](NC)[C@H]1O`, the Potency in [1] was 0.0743 µM (active); in test [2] it was 0.166 µM (active); in [3] it was 9.68 µM (active); in [4], 8.33 µM (active); in [5], 2.96 µM (active); in [6], 1.87 µM (active). Further, the Potency in test [7] is 6.07 µM (active); in test [8] it was 1.87 µM (active); in test [9], 0.166 µM (active); in test [19], 1.18 µM (active); in test [12], 0.59 µM (active); in test [13], 9.35 µM (active). For the same compound, the Potency in test [17] is 3.72 µM (active); in test [18] it was 0.296 µM (active); in test [20], 1.18 µM (active). Besides, the Potency result in test [14] and in test [15] was “inactive” throughout.
Take `CC(C)N1[N]C(=C2C=c3cc(O)ccc3=N2)c2c(N)ncnc21`: the Potency is 1.48 µM (active) in [1]; 0.148 µM (active) in test [2]; 0.344 µM (active) in [3]; 0.59 µM (active) in [4]; 14.8 µM (active) in test [5]; 5.26 µM (active) in [6]. Besides, the Potency is 19.2 µM (active) in test [7]; 18.7 µM (active) in test [8]; 5.9 µM (active) in test [9]; 5.9 µM (active) in test [19]; 0.273 µM (active) in test [11]; 1.66 µM (active) in [12]. Also, the Potency in test [13] is 1.18 µM (active); in test [18], 5.9 µM (active); in [20], 1.05 µM (active); in [14], 10.4 µM (active); in [15] it was 4.14 µM (active); in [16], 2.33 µM (active).
Turning to `OC[C@H]1OC(O)C[C@@H](O)[C@H]1O` (some centres not stated), the Potency entry in test [1], in test [2], in [3], in test [4], in test [5] and in test [6] was “inactive” in each case. For the same compound, the Potency entry in [7], in test [8], in test [9], in [19], in test [11] and in test [12] was “inactive” each time. In addition, the Potency result in test [13], in [17], in [18] and in test [20] was “inactive” each time.

Values taken from PubChem BioAssay (NCATS).
